Experimental data taken from PubChem BioAssay (NCI).
The panel holds about 79,000 compounds, 15% with a hit somewhere; the sample as a whole holds those more often. No stated cut-off is given here; in the data, active means growth inhibition above about 70%; inactive means the rest.

Experiments:
[1] = NCI Yeast Anticancer Drug Screen. Data for the rad50 strain (AID 155);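 further: 0% = growth of vehicle-only cultures of the same strain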; settings: S. cerevisiae rad50 strain growth inhibition; at 50.0 µM; active compounds read high
Method in brief: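 Relative growth inhibition (compound vs vehicle) was measured in yeast with a defined repair-gene alteration.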

[2] = NCI Yeast Anticancer Drug Screen. Data for the mec2-1 strain (AID 157); settings: S. cerevisiae mec2-1 strain, at 50.0 µM, active compounds read high
Method in brief: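 Using mec2-1 yeast: add compound, measure growth, express inhibition versus vehicle-treated cultures.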

[3] = NCI Yeast Anticancer Drug Screen. Data for the sgs1 mgt1 strain (AID 161);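 further: 0% = growth of cultures given vehicle only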; settings: S. cerevisiae sgs1 mgt1 strain, at 50.0 µM, active compounds read high
Method in brief: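 Percent growth inhibition was derived by comparing compound-exposed mutant yeast with vehicle-exposed cultures. The strain carries alterations in DNA damage repair.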

[4] = NCI Yeast Anticancer Drug Screen. Data for the cln2 rad14 strain (AID 165);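 further: 0% = growth equal to vehicle treated cultures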; settings: S. cerevisiae cln2 rad14 strain, at 50.0 µM, active compounds read high
Method in brief: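 Yeast strain cln2 rad14, bearing defects in cell cycle control and DNA repair, serves as the test system; values reflect growth inhibition compared with vehicle.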

[5] = NCI Yeast Anticancer Drug Screen. Data for the bub3 strain (AID 167); settings: S. cerevisiae bub3 mutant strain, at 50.0 µM, active compounds read high
Method in brief: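 Screening used yeast with an engineered genetic alteration affecting cell cycle control. Compound-exposed cultures were compared with vehicle cultures, and reduced growth was taken as inhibition.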

[6] = NCI Yeast Anticancer Drug Screen. Data for the mlh1 rad18 strain (AID 175); settings: S. cerevisiae mlh1 rad18 strain growth inhibition; at 50.0 µM; active compounds read high
Method in brief: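 Steps: expose repair-defective yeast to compound; measure growth; express inhibition against vehicle-treated controls.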

Measured: growth inhibition

CCOC(=O)CNC=O
inactive: [1] 33.5% | [2] -6.1% | [3] -2.7% | [4] 26.4% | [5] -1.8% | [6] 8.55%

CCN(CC)CC1CO1 (stereo not given)
inactive: [1] -8.15% | [2] -12.1% | [3] 3.35% | [4] -3.5% | [5] -11.7% | [6] 9.2%

Cc1c(-c2ccccc2)noc1-n1nnc2ccccc2c1=O
inactive: [1] -7.45% | [2] 29.6% | [3] 11.4% | [4] -42.8% | [5] 48.4% | [6] 9.05%

C=CCCC1CC(OCC)OC(CCC=C)O1 (stereo not given)
inactive: [1] 16.9% | [2] 1.15% | [3] 1.25% | [4] -24.8% | [5] -6.3% | [6] 13.8%

COC(=O)c1ccccc1OC(C)=O
inactive: [1] 9.8% | [2] 11.4% | [3] -0.4% | [4] 13.8% | [5] 1.5% | [6] -10.7%

CCOc1ccc(C2=NNC(=O)CC2)cc1
inactive: [1] 26% | [2] -8.55% | [3] -9.15% | [4] 14.3% | [5] 13.9% | [6] 17.6%

CC[N+](C)(CC)Cc1ccccc1[N+](=O)[O-]
inactive: [1] -32.8% | [2] -47.3% | [3] -25.9% | [4] 2.85% | [5] -38.8% | [6] -28.6%

CCN(CC)C(=O)CC1(O)CCCCC1
inactive: [1] -9.7% | [2] -11.2% | [3] -3.15% | [4] -9.65% | [5] 2.3% | [6] 4.2%

CC1Cc2ccc(OCC(O)CO)cc2C1=O (stereo not given)
inactive: [1] 7.35% | [2] 1.8% | [3] 11.1% | [4] 15.1% | [5] -0.2% | [6] 1.7%

Cc1ccc(C(=O)/C=C/c2ccc3c(c2)OCO3)c(C)c1
inactive: [1] 39.9% | [2] 21.8% | [3] 52.6% | [4] -6.7% | [5] 47.5% | [6] 33.3%

CN(C)C(=S)/N=C(\N)N(C)C
inactive: [1] 4.2% | [2] -8.55% | [3] -3.8% | [4] -0.45% | [5] 1.7% | [6] 15.6%

CCOC(=O)[C@H](Cc1ccccc1)NC(=O)c1nc[nH]c1[N+](=O)[O-]
inactive: [1] -10.1% | [2] -9.25% | [3] -31.1% | [4] 5.6% | [5] 1.2% | [6] -34%

CCOC(=O)Cn1c(=O)c2ccccc2c2cc([N+](=O)[O-])ccc21
inactive: [1] -6.45% | [2] 11.3% | [3] 13.2% | [4] 5.95% | [5] -3.65% | [6] -11.7%

CCN(CC)CCSC(=O)c1ccc([N+](=O)[O-])cc1
inactive: [1] 20.1% | [2] 7.7% | [3] 15.6% | [4] 19.8% | [5] 38.5% | [6] 8.1%

Cc1ccc(NC(=O)CCCC(=O)C(C#N)c2ccccc2Cl)cc1C (stereo not given)
inactive: [1] 0.15% | [2] -0.95% | [3] -5.75% | [4] -22.5% | [5] -10.1% | [6] -5.1%

O=C(N/C=C(/c1ccccc1)S(=O)Cc1ccccc1)Nc1ccccc1Cl (stereo not given)
inactive: [1] -8.45% | [2] -27.6% | [3] 0.85% | [4] -15.2% | [5] -9.7% | [6] -24.9%

COC(=O)C1(Cc2ccccc2)Cc2ccccc2C1
inactive: [1] 24.7% | [2] 36.1% | [3] 36.4% | [4] 20.2% | [5] 55.4% | [6] 12.2%

O=C(CC(=O)n1nc(-c2ccccc2)c(N=Nc2ccccc2Cl)c1-c1ccccc1)Nc1ccc(Cl)cc1
inactive: [1] -9.5% | [2] 8.45% | [3] -3.95% | [4] 13.9% | [5] -18.7% | [6] -8.65%

Cc1ccc2c(c1)[nH]c(=S)n2/C=C(\c1ccccc1)S(=O)Cc1ccccc1 (stereo not given)
inactive: [1] -23.7% | [2] -25.6% | [3] -19.9% | [4] 0.3% | [5] -28.1% | [6] -26.2%

CC1CCC(OC(=O)CC#N)CC1 (stereo not given)
inactive: [1] -2.15% | [2] -7.2% | [3] -2.3% | [4] 3.45% | [5] 2.35% | [6] -6.15%

OCC(O)C(O)C(O)C(c1ccc(Cl)cc1)c1ccc(Cl)cc1 (stereo not given)
inactive: [1] -16.4% | [2] 0.65% | [3] -23% | [4] 5.35% | [5] 2.25% | [6] 35%

CC(CN(C)C)C(=O)c1ccccc1C(=O)O (stereo not given)
inactive: [1] -44.9% | [2] -24.9% | [3] -36% | [4] -35.2% | [5] -2.05% | [6] -16.7%

Nc1[nH]c(=S)[nH]c(=O)c1NS(=O)(=O)c1ccccc1
inactive: [1] 3.65% | [2] -1.6% | [3] 12.6% | [4] -4.85% | [5] -10.2% | [6] 18.4%

O=c1oc2ccccc2cc1-n1nnc2cc([N+](=O)[O-])ccc21
inactive: [1] 39% | [2] 24.1% | [3] 25.8% | [4] -25.6% | [5] 12.8% | [6] 26.8%

O=[N+]([O-])c1cc(Cl)cc2cc(Br)cnc12
inactive: [1] 4.2% | [2] 15.3% | [3] -19.9% | [4] 3.8% | [5] 10.5% | [6] 4.4%

CC1(C)OC[C@@H](O)[C@H](Br)CO1
inactive: [1] -14.7% | [2] -36% | [3] -20.9% | [4] -3.95% | [5] -32.9% | [6] -28.1%

CCOC(=O)/C=C1\CCCC12OCCO2
inactive: [1] 29.2% | [2] -3.65% | [3] 3.1% | [4] 19.2% | [5] -5.75% | [6] -6.1%

CC(=O)Oc1ccc(C(C)(C)C)cc1C
inactive: [1] 6.05% | [2] -10.1% | [3] -9.45% | [4] -6.85% | [5] 0.35% | [6] -21.1%

CCOC(=O)NNC(=O)C1CSC(c2ccccc2)N1C(C)=O (stereo not given)
inactive: [1] -52.5% | [2] -13.4% | [3] -27.1% | [4] 10.5% | [5] 1.85% | [6] -22.3%

O=C(Nc1ccc(S(=O)(=O)N2CCCCC2)cc1)OC1CCCCC1
inactive: [1] 16.4% | [2] 3.75% | [3] -4.2% | [4] 23.6% | [5] 30.9% | [6] -5.45%

CC1CSC(C)C(=O)N1 (stereo not given)
inactive: [1] -11.2% | [2] -3.65% | [3] -5.75% | [4] 7.55% | [5] 15.8% | [6] 2%

Cc1cc(C(=O)N/N=C/c2cc(Cl)cc(Cl)c2O)c2cc(Br)ccc2n1
inactive: [1] 61.5% | [2] 25.4% | [3] 54% | [4] 15.9% | [5] -0.2% | [6] 45%

Cc1nc2c(sc(=S)n2-c2ccccc2)c2nc3ccccc3n12
inactive: [1] -9.35% | [2] -15.7% | [3] 7.7% | [4] -1.2% | [5] -2.55% | [6] -20.6%

NC(CCC(F)(F)F)C(=O)O (stereo not given)
inactive: [1] -4.1% | [2] -7.95% | [3] 7.2% | [4] 18.6% | [5] 17.5% | [6] 6.65%

CC(C)/C(=N\[N+](C)(C)C)c1ccccc1
inactive: [1] 0.4% | [2] -22.8% | [3] -21.8% | [4] -3.05% | [5] -22.7% | [6] 5.15%

CCNOCc1ccccc1
inactive: [1] -4.35% | [2] -11.7% | [3] -11% | [4] -18.1% | [5] -0.45% | [6] -9.95%

CCCCc1c2c(nc3c1CCc1cc4c(nc1-3)-c1nc3c(c(CCCC)c1CC4)CCC/C3=C\c1ccccc1)/C(=C/c1ccccc1)CCC2
inactive: [1] 16.6% | [2] 3.2% | [3] -0.25% | [4] 5.4% | [5] 5.05% | [6] 2.8%

CCC(Cc1ccccc1)C1=NC(C)(C)CC(C)O1 (stereo not given)
inactive: [1] 1.2% | [2] 3.95% | [3] -5.25% | [4] -20.6% | [5] -1.4% | [6] 25.4%

CC(Cc1ccccc1)NC(=O)C1CC2CCCCN2C1C (stereo not given)
inactive: [1] 4.95% | [2] 20.4% | [3] 57.2% | [4] 45.9% | [5] 45.5% | [6] 48.6%

COc1ccc(NC(=O)N(C)C)cc1OC
inactive: [1] 14.8% | [2] -5.25% | [3] -4.2% | [4] -25.6% | [5] 4.4% | [6] 15.8%
